Drawing on PubChem BioAssay (NCATS), this text covers Potency for 45 molecules.

Records with an inconclusive call do not appear. Activity calls are given as the source filed them. Unless noted, the call rests on the fitted dose curve; in most records, active means well fitted curve in the direction sought with a large enough effect in the repeat runs; inconclusive means weak or mixed curves; inactive means no such curve, though single readings can be large; an effect the other way counts as inactive or inconclusive.

The target of assay [1] is Cytochrome P450 2D6 (Homo sapiens) (UniProt P10635). The experiment in a line: Cytochrome P450 family 2 subfamily D member 6 (CYP2D6) small molecule antagonists: luciferase biochemical (cell-free) qHTS assay (AID 1645840). Further: nearly all actives have a fitted effect of over 55% in size. Further: potency means the concentration at half of the fitted maximal effect. In a few lines: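 P450-Glo CYP2D6 system: proluciferin substrate converted by enzyme to luciferin, read by luminescence proportional to activity. Enzyme-substrate mix with compound 10 min at room temperature, then NADPH regeneration 1 h before detection reagent.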
Sequence of Cytochrome P450 2D6 (Homo sapiens) (P10635 whole entry, looked up): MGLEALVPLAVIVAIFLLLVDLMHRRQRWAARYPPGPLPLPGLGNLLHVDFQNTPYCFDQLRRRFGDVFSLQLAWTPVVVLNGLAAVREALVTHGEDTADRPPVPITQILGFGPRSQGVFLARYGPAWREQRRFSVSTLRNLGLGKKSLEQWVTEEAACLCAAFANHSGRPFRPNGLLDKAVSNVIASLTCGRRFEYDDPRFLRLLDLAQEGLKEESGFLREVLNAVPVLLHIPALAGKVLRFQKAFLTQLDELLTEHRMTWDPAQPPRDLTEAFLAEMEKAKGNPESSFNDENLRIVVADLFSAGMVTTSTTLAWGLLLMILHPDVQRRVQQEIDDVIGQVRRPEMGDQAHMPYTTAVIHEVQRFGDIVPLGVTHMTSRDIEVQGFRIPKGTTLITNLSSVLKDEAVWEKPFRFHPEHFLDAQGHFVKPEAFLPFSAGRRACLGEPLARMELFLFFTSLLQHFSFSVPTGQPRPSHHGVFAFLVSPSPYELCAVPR
For orientation: Quantitative high-throughput screening tests each substance at several concentrations.

Assay [2] has as its target Cytochrome P450 2C9 (Homo sapiens) (UniProt P11712). Put plainly: Cytochrome P450 family 2 subfamily C member 9 (CYP2C9) small molecule antagonists: luciferase biochemical (cell-free) qHTS assay (AID 1645842). Further: nearly all actives have a fitted effect of over 55% in size. Further: potency means the concentration at half of the fitted maximal effect. In outline: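 P450-Glo CYP2C9 system: proluciferin substrate with enzyme in mix containing 0.4% BSA, 10 min at room temperature, then NADPH regeneration solution added and incubated 1 h at 37C. Detection reagent stopped reaction; luminescence read after 20 min as RLU.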

Assay [3] addresses Rap guanine nucleotide exchange factor 3 (Homo sapiens) (UniProt O95398). The experiment in a line: Confirmatory qHTS for antagonist of cAMP-regulated guanine nucleotide exchange factor 3 (EPAC1) (AID 1645880; active means well fitted curve in the direction sought with a large enough effect; an effect the other way counts as inactive or inconclusive; further: nearly all actives have a fitted effect of over 55% in size; further: potency means the concentration at half of the fitted maximal effect). In a few lines:
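Released BODIPY-GDP fluoresces less than Rap1-bound BODIPY-GDP; the signal is followed at 480/540 nm at 5-min intervals over 30 min, after 5 min at room temperature. Reactions contain 100 nM EPAC1, 250 nM RAP1B-BODIPY-GDP and 50 uM GDP; results are normalized to ATA and DMSO.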

Assay [4] has the same target. The experiment in a line: Confirmatory qHTS for agonist of cAMP-regulated guanine nucleotide exchange factor 3 (EPAC1) (AID 1645881; active means well fitted curve in the direction sought with a large enough effect; an effect the other way counts as inactive or inconclusive;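 further: EPAC1 catalysed release of BODIPY-GDP from Rap1B seen as fluorescence loss; nearly all actives have a fitted effect of over 75% in size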).
The target in assay [5] is Rap guanine nucleotide exchange factor 4 (Homo sapiens) (UniProt Q8WZA2). The experiment in a line: Confirmatory qHTS for agonist of cAMP-regulated guanine nucleotide exchange factor 4 (EPAC2) (AID 1645884; active means well fitted curve in the direction sought with a large enough effect; an effect the other way counts as inactive or inconclusive;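 further: nucleotide exchange releases bodipy-GDP from Rap1 and this lowers its fluorescence; nearly all actives have a fitted effect of over 65% in size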).
Sequence of Rap guanine nucleotide exchange factor 4 (Homo sapiens) (Q8WZA2 whole entry, looked up): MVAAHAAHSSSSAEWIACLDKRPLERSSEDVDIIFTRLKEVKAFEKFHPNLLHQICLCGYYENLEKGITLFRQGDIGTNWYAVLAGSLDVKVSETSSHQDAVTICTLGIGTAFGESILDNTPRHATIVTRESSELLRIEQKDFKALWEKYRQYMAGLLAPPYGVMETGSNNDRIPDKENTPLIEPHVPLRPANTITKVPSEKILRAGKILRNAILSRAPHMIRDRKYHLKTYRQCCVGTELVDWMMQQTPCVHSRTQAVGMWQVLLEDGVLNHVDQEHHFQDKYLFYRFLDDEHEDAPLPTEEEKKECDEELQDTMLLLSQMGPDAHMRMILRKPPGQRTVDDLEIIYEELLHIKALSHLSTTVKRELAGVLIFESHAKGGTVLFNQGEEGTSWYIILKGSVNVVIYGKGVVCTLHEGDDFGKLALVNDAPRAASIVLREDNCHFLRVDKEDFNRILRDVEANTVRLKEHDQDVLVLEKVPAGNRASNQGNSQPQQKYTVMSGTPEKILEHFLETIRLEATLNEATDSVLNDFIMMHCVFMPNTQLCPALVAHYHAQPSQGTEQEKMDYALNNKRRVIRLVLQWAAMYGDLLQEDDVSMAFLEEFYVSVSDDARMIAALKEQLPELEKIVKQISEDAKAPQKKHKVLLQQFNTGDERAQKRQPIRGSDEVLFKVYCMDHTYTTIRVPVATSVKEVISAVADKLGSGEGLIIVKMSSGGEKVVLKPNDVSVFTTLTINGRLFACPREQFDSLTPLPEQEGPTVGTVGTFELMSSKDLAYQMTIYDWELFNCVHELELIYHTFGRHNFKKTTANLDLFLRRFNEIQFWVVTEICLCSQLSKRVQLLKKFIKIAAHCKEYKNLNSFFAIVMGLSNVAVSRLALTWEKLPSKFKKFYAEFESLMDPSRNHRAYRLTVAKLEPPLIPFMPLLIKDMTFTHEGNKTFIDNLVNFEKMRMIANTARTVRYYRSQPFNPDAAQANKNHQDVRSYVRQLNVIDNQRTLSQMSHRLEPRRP
Assay [6] has the same target. The experiment in a line: Confirmatory qHTS for antagonist of cAMP-regulated guanine nucleotide exchange factor 4 (EPAC2) (AID 1645885; active means well fitted curve in the direction sought with a large enough effect; an effect the other way counts as inactive or inconclusive; further: nearly all actives have a fitted effect of over 25% in size).
Assay [7] concerns the target Rap guanine nucleotide exchange factor 3 (Homo sapiens) (UniProt O95398). Put plainly: Counterscreen qHTS for antagonist of cAMP-regulated guanine nucleotide exchange factor 3 (EPAC1) (AID 1645888; active means well fitted curve in the direction sought with a large enough effect; an effect the other way counts as inactive or inconclusive). In a few lines: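 Rap1B–BODIPY-GDP (250 nM) with 50 uM GDP; compounds pin-transferred to 9.74 nM–152 uM final (activator) or from 7.32 nM upwards (inhibitor). Fluorescence Ex/Em 480/540 nm read at 5 and 30 min, then after adding cAMP or buffer, at room temperature.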

Assay [8] concerns the target N-terminal Xaa-Pro-Lys N-methyltransferase 1 (Homo sapiens) (UniProt Q9BV86). Put plainly: Confirmatory qHTS for Inhibitors of N-terminal methyltransferase 1 (NTMT1): MTaseGlo Assay (AID 1645874; active means well fitted curve in the direction sought with a large enough effect; an effect the other way counts as inactive or inconclusive; further: potency means the concentration at half of the fitted maximal effect; nearly all actives have a fitted effect of over 65% in size). In outline: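 SPKRIA peptide at 1 uM was methylated by 125 nM NTMT1 using 100 uM SAM over 30 min at room temperature, following a 15 min compound preincubation. Product SAH was detected luminescently.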

Sequence of Rap guanine nucleotide exchange factor 3 (Homo sapiens) (O95398 whole entry, looked up): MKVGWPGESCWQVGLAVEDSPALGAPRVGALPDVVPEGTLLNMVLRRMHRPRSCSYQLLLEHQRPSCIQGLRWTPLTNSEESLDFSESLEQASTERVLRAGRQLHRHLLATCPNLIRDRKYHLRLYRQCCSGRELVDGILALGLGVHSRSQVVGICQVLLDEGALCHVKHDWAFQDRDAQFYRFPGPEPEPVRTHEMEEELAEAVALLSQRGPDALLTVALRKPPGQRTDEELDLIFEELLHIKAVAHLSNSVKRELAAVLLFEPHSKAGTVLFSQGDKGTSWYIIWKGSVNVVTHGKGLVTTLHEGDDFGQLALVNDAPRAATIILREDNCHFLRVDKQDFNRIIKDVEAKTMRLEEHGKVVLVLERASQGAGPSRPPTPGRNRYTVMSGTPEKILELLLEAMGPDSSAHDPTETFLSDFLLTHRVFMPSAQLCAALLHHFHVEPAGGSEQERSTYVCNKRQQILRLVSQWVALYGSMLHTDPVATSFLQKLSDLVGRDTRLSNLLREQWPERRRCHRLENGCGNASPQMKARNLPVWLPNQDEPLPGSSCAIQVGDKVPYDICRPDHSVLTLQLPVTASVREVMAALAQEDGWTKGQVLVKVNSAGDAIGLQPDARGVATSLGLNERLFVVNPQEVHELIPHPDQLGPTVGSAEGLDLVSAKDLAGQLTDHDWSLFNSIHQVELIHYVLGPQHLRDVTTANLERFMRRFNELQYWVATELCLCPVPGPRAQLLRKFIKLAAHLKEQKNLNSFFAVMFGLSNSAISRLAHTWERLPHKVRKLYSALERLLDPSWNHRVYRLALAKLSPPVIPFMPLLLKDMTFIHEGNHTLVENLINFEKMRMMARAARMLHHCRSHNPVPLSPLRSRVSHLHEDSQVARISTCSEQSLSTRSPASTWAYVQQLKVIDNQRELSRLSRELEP
Sequence of Cytochrome P450 2C9 (Homo sapiens) (P11712 whole entry, looked up): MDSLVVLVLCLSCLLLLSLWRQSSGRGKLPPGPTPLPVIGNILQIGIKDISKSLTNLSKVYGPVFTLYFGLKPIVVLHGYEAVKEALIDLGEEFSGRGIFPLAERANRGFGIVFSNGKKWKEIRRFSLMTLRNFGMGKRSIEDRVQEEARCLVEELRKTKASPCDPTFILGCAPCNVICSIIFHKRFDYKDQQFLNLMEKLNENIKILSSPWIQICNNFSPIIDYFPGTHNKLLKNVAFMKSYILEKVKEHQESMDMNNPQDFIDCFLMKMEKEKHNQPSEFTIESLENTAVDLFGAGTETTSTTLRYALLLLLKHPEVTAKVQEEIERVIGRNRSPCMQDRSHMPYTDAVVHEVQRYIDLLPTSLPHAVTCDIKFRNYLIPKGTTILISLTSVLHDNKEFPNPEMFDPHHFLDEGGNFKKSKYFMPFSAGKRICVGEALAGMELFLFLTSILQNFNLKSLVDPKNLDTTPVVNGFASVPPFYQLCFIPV
Sequence of N-terminal Xaa-Pro-Lys N-methyltransferase 1 (Homo sapiens) (Q9BV86 whole entry, looked up): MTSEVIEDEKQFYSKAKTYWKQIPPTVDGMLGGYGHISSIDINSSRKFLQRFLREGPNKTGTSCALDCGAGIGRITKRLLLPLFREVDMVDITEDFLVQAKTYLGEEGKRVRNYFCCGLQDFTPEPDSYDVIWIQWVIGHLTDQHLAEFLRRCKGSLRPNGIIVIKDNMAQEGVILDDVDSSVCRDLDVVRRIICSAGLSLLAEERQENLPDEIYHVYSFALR

In the case of `Cc1ncc(Cl)cc1NCc1ccc(C(=O)N[C@@H](CC2CCCC2)C(=O)NC2CC2)s1`, the Potency in assay [1] was 15.1 µM (active); in assay [2] it was 8.49 µM (active).

As for `Cc1ccc(NC(=O)Cn2c(=O)n(CCC(=O)N3CCc4ccccc4C3)c(=O)c3ccccc32)c(C)c1`, in assay [1], the Potency result was “inactive”. The Potency in assay [2] was 0.338 µM (active).

On to `CCOc1ccccc1NC(=O)Cn1c(=O)n(CCC(=O)NCc2ccc3c(c2)OCO3)c(=O)c2ccccc21`, for which the Potency is 0.425 µM (active) in assay [1] and 0.601 µM (active) in assay [2].

Turning to `COC(=O)c1cnc(N2CCN(c3ccc(OC)cc3)CC2)c2ccccc12`, the Potency entry in assay [1] is “inactive”. Also, the Potency in assay [2] was 2.13 µM (active).

Take `CCCCCCCCCCCCCCCC(=O)OC[C@H](O)[C@H]1OC(=O)C(=O)C1O` (stereo partly specified): the Potency entry in assay [1] was “inactive”. In addition, the Potency in assay [2] is 26.8 µM (active).

On to `COC(=O)c1cc(S(C)(=O)=O)ccc1OC`, for which the Potency entry in assay [1] and in assay [2] was “inactive” in each case.

In the case of `Cc1ccc(S(=O)(=O)Nc2nc3n(n2)C(c2ccc(F)cc2)C=C(c2ccccc2)N3)cc1` (stereo unspecified), the Potency entry in assay [1] and in assay [2] was “inactive” each time.

As for `NCC1OC(OC2C(N)CC(N)C(OC3OC(CO)C(O)C(N)C3O)C2O)C(N)CC1O` (stereo unspecified), the Potency entry in assay [1] and in assay [2] was “inactive” throughout.

As for `CCOc1ccc(-c2cc(NC(=O)Nc3ccccc3Cl)c(C(=O)OC)s2)cc1`, in assay [1], the Potency result was “inactive”. Also, the Potency in assay [2] is 5.35 µM (active).

For `CCNC(=O)N1CCN(C(=O)c2cnc3cc(OC)ccc3c2N2CCC(C)(C#N)CC2)CC1`, the Potency entry in assay [1] was “inactive”. For the same molecule, the Potency in assay [2] is 2.39 µM (active).

As for `Cc1cccc(NC(c2ccccc2C)c2ccc3ccc(C)nc3c2O)n1` (stereo unspecified), the Potency result in assay [1] was “inactive”. The Potency in assay [2] is 6.74 µM (active).

Take `CCc1ccc(-c2nc(CSCC(=O)NCc3ccc(C)cc3)c(C)o2)cc1`: the values for the Potency in assay [1] and in assay [2] were 15.1 µM (active) and 2.68 µM (active), respectively.

Consider `Cc1ccc(OCC(=O)Nc2cccc(OCc3cc(=O)n4cccc(C)c4n3)c2)cc1C`, for which, in assay [1], the Potency result was “inactive”. Further, the Potency in assay [2] was 0.756 µM (active).

In the case of `COc1cc(C(c2c(C)[nH][nH]c2=O)c2c(C)[nH][nH]c2=O)ccc1OC(=O)c1ccccc1OC`, the Potency entry in assay [1] is “inactive”. In addition, in assay [2], the Potency was 8.49 µM (active).

Regarding `O=c1cc2nc(-c3cccs3)nc(SCCOc3ccc(Cl)cc3)n2[nH]1`, the Potency entry in assay [1] is “inactive”. For the same molecule, the Potency in assay [2] was 19 µM (active).

Consider `O=C(CCCCCn1c(=O)c2sccc2n(CC(=O)Nc2cccc(Cl)c2)c1=O)NCc1ccc2c(c1)OCO2`, for which the Potency is 0.0268 µM (active) in assay [1] and 0.239 µM (active) in assay [2].

With `Cc1ccc(NC(=O)CSc2nc3ccccc3c3nc(CCn4cncc4C)nn23)cc1F`, the Potency was 3.79 µM (active) in assay [1] and 0.536 µM (active) in assay [2].

With `CCCNC(=O)C1CCC(Cn2c(=O)c3sccc3n(CC(=O)NCc3ccccc3)c2=O)CC1` (stereo unspecified), the Potency entry in assay [1] is “inactive”. Besides, the Potency in assay [2] is 6.01 µM (active).

Regarding `Cc1cccc(NC(c2ccccc2F)c2ccc3ccc(C)nc3c2O)n1` (stereo unspecified), the Potency result in assay [1] is “inactive”. Further, in assay [2], the Potency is 6.01 µM (active).

With `Cc1ccc(Nc2nc3ccccc3c3nnc(C)n23)c(C)c1`, the Potency entry in assay [1] was “inactive”. The Potency in assay [2] was 5.35 µM (active).

Regarding `Cc1ccc(C(=O)c2cn(CC(=O)Nc3ccc4c(c3)OCCO4)c3nc(C)ccc3c2=O)cc1`, the Potency result in assay [1] was “inactive”. Moreover, in assay [2], the Potency was 9.52 µM (active).

As to `CC(=O)Nc1ccc(C)cc1-c1nc2ccccc2n(CC(=O)Nc2cc(Cl)ccc2C)c1=O`, the Potency in assay [1] was 0.338 µM (active); in assay [2], 3.01 µM (active).

In the case of `CCCOCc1cc(CN2CCN(c3ccccc3OC)CC2)c(O)c2ncccc12`, the results for the Potency in assay [1] and in assay [2] were 13.5 µM (active) and 7.56 µM (active), respectively.

Take `CC1(C#N)CCN(c2c(C(=O)N3CCN(S(C)(=O)=O)CC3)cnc3ccc(F)cc23)CC1`: the Potency result in assay [1] and in assay [2] was “inactive” throughout.

As to `N#C/C(=C/c1ccccc1Cl)c1nc2ccccc2c(=O)[nH]1`, the Potency result in assay [1] is “inactive”. In assay [2], the Potency was 3.38 µM (active).

For `CCOC(=O)N1CCc2c(sc3c2c(=O)n(Cc2ccccc2)c(=O)n3CC(=O)Nc2ccc(F)cc2)C1`, the Potency is 1.51 µM (active) in assay [1] and 2.39 µM (active) in assay [2].

`CC1=C(C(=O)Nc2ccccc2C)C(c2cccnc2)n2nc(SCc3ccccc3)nc2N1` (stereo unspecified): the Potency entry in assay [1] is “inactive”. Besides, the Potency in assay [2] is 2.39 µM (active).

On to `COc1ccc(CNC(=O)C(=O)Nc2c3c(nn2-c2ccccc2)CSC3)cc1`, for which the Potency entry in assay [1] was “inactive”. Moreover, the Potency in assay [2] is 3.38 µM (active).

On to `CC1(C)CC1C(=O)NC(=CCCCCSCC(N)C(=O)O)C(=O)O` (stereo unspecified), for which the Potency result in assay [1] and in assay [2] was “inactive” in each case.

On to `COc1ccc(-c2nc(SCC(=O)Nc3ccc4c(c3)OCO4)c(-c3ccccc3)[nH]2)cc1`, for which the Potency is 6.01 µM (active) in assay [1] and 1.2 µM (active) in assay [2].

As for `COc1ccc(-c2noc(CCCC(=O)Nc3cccc(Cl)c3C)n2)cc1`, in assay [1], the Potency entry is “inactive”. Moreover, the Potency in assay [2] was 3.79 µM (active).

Turning to `Cc1cccc(NC(=O)Cn2cc(C(=O)c3ccco3)c3ccccc32)c1C`, the Potency in assay [1] was 6.01 µM (active); in assay [2] it was 3.01 µM (active).

With `CN1C(=O)NC(Cc2c[nH]c3c(Cl)cccc23)C1=O` (stereo unspecified), the Potency entry in assay [1] is “inactive”. Also, the Potency in assay [2] was 13.5 µM (active).

For `Cc1ccc([S+](=O)([O-])NC2CCC(C)(C)CC2)cc1`, the Potency entry in assay [1] is “inactive”. The Potency in assay [2] is 2.13 µM (active).

Take `CCC(C)Nc1cc(C(=O)NC2CC3CCC(C2)N3c2ccc(C(=O)C3CC3)cn2)c(C)cc1C(N)=O` (stereo unspecified): the Potency entry in assay [1] is “inactive”. The Potency in assay [2] was 8.49 µM (active).

`O=C(CC1N=C2c3ccccc3N=C(SCc3ccc(Cl)cc3)N2C1=O)NCCc1ccccc1` (stereo unspecified): the results for the Potency in assay [1] and in assay [2] were 2.13 µM (active) and 1.9 µM (active), respectively.

As for `Cc1noc(/C=C/c2cccs2)c1S(=O)(=O)N1CCC(C(=O)NCc2ccc(Cl)cc2)CC1`, the results for the Potency in assay [1] and in assay [2] were 2.39 µM (active) and 0.213 µM (active), respectively.

In the case of `CCc1ccc(C2=CC(c3cccc(C)c3)n3c(nc4ccccc43)N2)cc1` (stereo unspecified), the Potency in assay [1] is 9.52 µM (active); in assay [2], 6.01 µM (active).

As for `COc1ccc(-c2n[nH]c3c2cnc2cc(OC)c(OC)cc23)cc1`, the Potency entry in assay [1] and in assay [2] was “inactive” each time.

Turning to `Cc1cc(Cl)ccc1NC(=O)CCCn1nc(C)c2c(C)n(-c3ccccc3)nc2c1=O`, the Potency entry in assay [1] was “inactive”. In addition, the Potency in assay [2] was 13.5 µM (active).

As to `CCOC(=O)c1cc(S(=O)(=O)N2CCN(c3cc(Cl)ccc3C)CC2)[nH]n1`, the Potency in assay [1] is 26.8 µM (active); in assay [2], 1.2 µM (active).

For the molecule `COc1ccc(Cn2ccnc2SCC(=O)Nc2nc3ccccc3s2)cc1`, the Potency was 9.52 µM (active) in assay [1] and 2.39 µM (active) in assay [2].

Turning to `CCC(=O)N1CCc2cc(S(=O)(=O)NC(Cc3ccccc3)C(=O)NCc3cccc(OC)c3)ccc21` (stereo unspecified), the Potency in assay [1] and in assay [2] was 12 µM (active) in each case.

With `Oc1cccc(C(Nc2ccccn2)c2ccc3cccnc3c2O)c1Cl` (stereo unspecified), the Potency in assay [1] is 13.5 µM (active); in assay [2] it was 10.7 µM (active). Further, the Potency entry in assay [3], in assay [4], in assay [5], in assay [6] and in assay [7] was “inactive” throughout.

For the molecule `O=C(Nc1cccc(Cl)c1)c1c(NC(=O)C(F)(F)F)sc2c1CCCC2`, the Potency is 4.46 µM (active) in assay [1], 0.354 µM (active) in assay [2], 5.4 µM (active) in assay [8] and 37.9 µM (active) in assay [3]. Besides, the Potency result in assay [4], in assay [5], in assay [6] and in assay [7] was “inactive” each time.
